Records with an inconclusive call do not appear. Values without a mark were called inactive. Activity calls are given as the source filed them. Calls come from the whole dose curve; as a rule, active = well fitted curve in the direction sought with a large enough effect; inconclusive = small, poorly fitted or top-dose-only effect, or another doubt; inactive = no such curve, though single readings can be large; an effect the other way counts as inactive or inconclusive. Square brackets hold non-standard residues; d marks the D form. Peptide text beside a SMILES is read from it. * marks the point of attachment. ξ: configuration not given here. Hexanoyl = CCCCCC(=O)*; ξL = CC(C)CC(N)C(=O)O
Test: HEK-293 Cancer Cell Toxicity qHTS against the NCATS CANVASS Library (AID 1347355); note: nearly all actives have a fitted effect of over 65% in size; note: potency is the fitted concentration of half-maximal effect; for activity change, negative = cytotoxicity: % is set by controls: 0 for no effect and ±100 for the full control effect
Conditions: HEK-293 viability, CellTiter-Glo luminescence, 72 h; series mostly up to 46.1 µM; activity change, negative = cytotoxicity: at the top concentration
Outline: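 Using an ATP-based luminescent reagent after three days of treatment, toxicity is scored across an eleven-concentration range in wells holding 1000 cells each.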

Compound | activity change, negative = cytotoxicity | Potency | outcome
CC(=O)N[C@H](C)c1nc(/C=C/C=C/C(=O)CC2CC(=O)CC[C@]2(C)O)cs1 (some centres undefined) | 1.43% |  | 
CN1C(=O)C(=O)N2C(=C[C@]3(c4c[nH]c5ccccc45)c4ccccc4N[C@H]23)C1=O | 3.72% |  | 
C/C=C1/C2=CCCN3C(=O)O[C@H]([C@H]1O)[C@H]23 | -13.4% |  | 
COC1C(C)OC(OCC23C[C@@H]4[C@H](C)CC[C@H]4C4(C=O)CC2C=C(C(C)C)C34C(=O)O)[C@@H](O)[C@H]1O (some centres undefined) | 0.864% |  | 
CN1CC[C@@]2([C@@]34CCN(C)[C@@H]3Nc3ccccc34)c3ccccc3N[C@@H]12 | -3.28% |  | 
COc1ccc(-c2oc3cc(OC)cc(OC)c3c(=O)c2O)cc1 |  | 18.7 µM (active) | 
CC[C@@H](C)[C@H]1NC(=O)C(CC(C)C)NC(=O)[C@@H](CC(C)C)NC(=O)[C@H](Cc2c[nH]c3ccccc23)NC(=O)CNC(=O)[C@@H](CC(N)=O)NC1=O (stereo partly drawn) (cyclo(GW[dL][ξL][dI][dN])) |  | 11.8 µM (active) | 
C=C(Cl)[C@](Cl)(CBr)CC[C@@H](Br)C(C)(C)Cl |  | 9.35 µM (active) | 
C=C(C)C(=O)O[C@H]1C[C@@]2(C)OC(=CC2=O)/C(C)=C\[C@H]2OC(=O)C(=C)[C@H]12 |  | 1.05 µM (active) | 
CC[C@@H]1C[C@@]2(CC)OC(=O)[C@@]3(CC)[C@H](CC)[C@@H]1[C@@H]23 |  |  | inactive
COC(=O)c1cccc2oc(-c3cccc4oc(-c5c(C)cccc5O)nc34)nc12 | -8.13% |  | 
C[C@@]12CCC[C@@](C)(C(=O)OP(=O)(O)OC[C@H]3O[C@@H](n4cnc5c(N)ncnc54)[C@H](O)[C@@H]3O)[C@H]1C[C@@H](O)[C@@]13C[C@@H](CC[C@@H]21)[C@](C)(O)C3 | -11.5% |  | 
CCC(C)=C1OC(=O)[C@H](C)[C@H](O)[C@H](Cc2cccnc2)NC(=O)C(NC(=O)c2ncccc2O)C(C)OC1=O (some centres undefined) | -12.4% |  | 
C[C@@]12CCC[C@@](C)(C(=O)O)[C@H]1CC[C@@]13C[C@@H](CC[C@H]12)[C@](C)(O)C3 |  |  | inactive
O=C1OC(CCO)c2cccc(O)c21 (centres undefined) |  |  | inactive
O=C1CC(c2ccc(O)cc2)Oc2cc(O)cc(O)c21 (centres undefined) | 2.43% |  | 
O=C1CC(c2ccc(O)cc2)Oc2cc(O)ccc21 (centres undefined) | -5.77% |  | 
CN1CC[C@@]23c4ccccc4N[C@@H]1[C@@]21CCN(C)[C@@H]3Nc2ccccc21 | -8.58% |  | 
C[C@@]12CCC[C@@](C)(C(=O)O)[C@H]1C[C@@H](O)[C@@]13C[C@@H](CC[C@@H]21)[C@](C)(O)C3 |  |  | inactive
C=C[C@@]1(C)CC[C@@H]([C@H](C)C(C)=O)O1 | 2.71% |  | 
C[C@@]12C[C@@H](C[C@@H]3C(=O)O[C@@H](c4ccoc4)[C@H](OC(=O)c4ccccc4)[C@@H]31)OC2=O |  |  | inactive
C=C1[C@@]2(C)CC3C4(C)CCC(O)C(C)(C)C4CCC3(C)[C@]1(C(=O)OC)C(=O)C(C)(O)C2=O (some centres undefined) | -11.5% |  | 
COc1ccc([C@@H]2c3cc4c(cc3C(=O)C(C)C2C)OCO4)cc1OC (some centres undefined) | -13% |  | 
CC1(C)CC[C@]2(CO)CC[C@]3(C)C(=CCC4[C@@]5(C)CC[C@H](O)C(C)(C)C5CC[C@]43C)C2C1 (some centres undefined) |  |  | inactive

Test: HPAF-II 24hr Apoptosis Induction qHTS against the NCATS CANVASS Library (AID 1347356); note: 0% is about no effect
Conditions: HPAF-II caspase-3/7 Caspase-Glo luminescence; series mostly up to 46.1 µM; caspase activation: at the top concentration
Outline: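 Using an 11-point qHTS format, HPAF-II cells in DMEM/10% FBS received compounds for 24 h; doxorubicin titration as control. Caspase-3/7 activity quantified by DEVD-luciferase luminescence.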

Compound | caspase activation
CC(=O)N[C@H](C)c1nc(/C=C/C=C/C(=O)CC2CC(=O)CC[C@]2(C)O)cs1 (some centres undefined) | 0.999%
CN1C(=O)C(=O)N2C(=C[C@]3(c4c[nH]c5ccccc45)c4ccccc4N[C@H]23)C1=O | 2.89%
CN1CC[C@]23c4ccccc4N[C@H]1[C@]21CCN(C)[C@H]3Nc2ccccc21 | 4.62%
C/C=C1/C2=CCCN3C(=O)O[C@H]([C@H]1O)[C@H]23 | -4.1%
O=C1CC(c2ccc(O)cc2)Oc2ccccc21 (centres undefined) | -8.82%
COc1c(O)cc(O)c2c(=O)cc(-c3ccccc3)oc12 | -2.13%
COC1C(C)OC(OCC23C[C@@H]4[C@H](C)CC[C@H]4C4(C=O)CC2C=C(C(C)C)C34C(=O)O)[C@@H](O)[C@H]1O (some centres undefined) | -2.12%
CN1CC[C@@]2([C@@]34CCN(C)[C@@H]3Nc3ccccc34)c3ccccc3N[C@@H]12 | -1.56%
COc1ccc(-c2oc3cc(OC)cc(OC)c3c(=O)c2O)cc1 | 0.551%
CC[C@@H](C)[C@H]1NC(=O)C(CC(C)C)NC(=O)[C@@H](CC(C)C)NC(=O)[C@H](Cc2c[nH]c3ccccc23)NC(=O)CNC(=O)[C@@H](CC(N)=O)NC1=O (stereo partly drawn) (cyclo(GW[dL][ξL][dI][dN])) | -4.54%
Cc1cc(O)cc2c1C(=O)c1c(O)cc(O)cc1C2=O | 2.68%
C=C(Cl)[C@](Cl)(CBr)CC[C@@H](Br)C(C)(C)Cl | 7.08%
C=C(C)C(=O)O[C@H]1C[C@@]2(C)OC(=CC2=O)/C(C)=C\[C@H]2OC(=O)C(=C)[C@H]12 | -6.62%
C=C[C@]1(C)CC[C@@H]([C@H](C)C(=O)CC=C(C)C)O1 | -0.691%
CC[C@@H]1C[C@@]2(CC)OC(=O)[C@@]3(CC)[C@H](CC)[C@@H]1[C@@H]23 | -0.948%
[C-]#[N+][C@@]12C(=O)[C@@H]3[C@@H](O[C@@]4(C(=O)N(C)c5cccc1c54)C3(C)C)C(=O)[C@@]2(C)C=C | -2.06%
COC(=O)c1cccc2oc(-c3cccc4oc(-c5c(C)cccc5O)nc34)nc12 | 4.63%
C[C@@]12CCC[C@@](C)(C(=O)OP(=O)(O)OC[C@H]3O[C@@H](n4cnc5c(N)ncnc54)[C@H](O)[C@@H]3O)[C@H]1C[C@@H](O)[C@@]13C[C@@H](CC[C@@H]21)[C@](C)(O)C3 | 0.589%
CCC(C)=C1OC(=O)[C@H](C)[C@H](O)[C@H](Cc2cccnc2)NC(=O)C(NC(=O)c2ncccc2O)C(C)OC1=O (some centres undefined) | 0.848%
C[C@@]12CCC[C@@](C)(C(=O)O)[C@H]1CC[C@@]13C[C@@H](CC[C@H]12)[C@](C)(O)C3 | 1.13%

Compound | caspase activation
O=C1OC(CCO)c2cccc(O)c21 (centres undefined) | -0.541%
C=C1C[C@]23C=CC(=O)[C@@](C)(CCCC(C)C(=O)N[C@@H](CO)C(=O)O)[C@@H]2C[C@@H]1CC3 (some centres undefined) | 0.19%
COc1cc2ccc(=O)oc2c(O)c1O[C@@H]1O[C@H](CO)[C@@H](O)[C@H](O)[C@H]1O | 7.04% [at 27.5 µM]
C/C(=C\[C@@H](C)CC/C=C/CC/C=C/C(=O)O)[C@@H](O)[C@H](C)C(=O)CCCC1CC(=O)NC(=O)C1 | -1.23%
CO[C@@H](C[C@@H](C)[C@@H](O)/C=C/C=C/CNC(=O)C(C)(C)[C@H](O)\C(C)=C/C=C\C=C\Cc1cnco1)[C@]1(O)[C@@H](C)C(=O)N(C)[C@@]12COC2=O | 0.921%
O=C1CC(c2ccc(O)cc2)Oc2cc(O)cc(O)c21 (centres undefined) | -0.649%
O=C1CC(c2ccc(O)cc2)Oc2cc(O)ccc21 (centres undefined) | 1.81%
CN1CC[C@@]23c4ccccc4N[C@@H]1[C@@]21CCN(C)[C@@H]3Nc2ccccc21 | 3.64%
C[C@@]12CCC[C@@](C)(C(=O)O)[C@H]1C[C@@H](O)[C@@]13C[C@@H](CC[C@@H]21)[C@](C)(O)C3 | 4.72%
O=Cc1ccc2n1C[C@]1(OC2)O[C@H](CO)[C@@H](O)[C@@H]1O | 4.17%
C=C[C@@]1(C)CC[C@@H]([C@H](C)C(C)=O)O1 | 2.71%
C/C=C(/CO)C(=O)O[C@@H]1[C@H](O)[C@@H](C(=O)OC)O[C@@H]2C[C@H]3OC(n4cnc5c(N)ncnc54)[C@H](OC)[C@H]3O[C@@]12O (some centres undefined) | 1.94%
C/C=C/[C@H]1[C@H]2C(=O)c3c(O)c(C)c(O)c(C)c3[C@]1(C(=O)O)C(=O)C=C2C | 4.05%
C[C@@]12C[C@@H](C[C@@H]3C(=O)O[C@@H](c4ccoc4)[C@H](OC(=O)c4ccccc4)[C@@H]31)OC2=O | -1.62%
C=C1CCC2C(C)(C(=O)O)CCC(CC/C(C)=C/C(=O)NC(CCC(N)=O)C(=O)O)[C@@]2(C)C1 (some centres undefined) | 5.52%
C=C1[C@@]2(C)CC3C4(C)CCC(O)C(C)(C)C4CCC3(C)[C@]1(C(=O)OC)C(=O)C(C)(O)C2=O (some centres undefined) | -3.18%
CC(C)=CCC[C@]1(C)[C@H]2CC(=O)[C@@]3(CO3)[C@@H]1C2 | -1.35%
CCCCCC(=O)N[C@@H](CC(C)C)C(=O)N[C@H](C=O)CCC(=O)O (Hexanoyl-Leu-Glu-aldehyde) | 2.66%
COc1ccc([C@@H]2c3cc4c(cc3C(=O)C(C)C2C)OCO4)cc1OC (some centres undefined) | -1.08%
CC1(C)CC[C@]2(CO)CC[C@]3(C)C(=CCC4[C@@]5(C)CC[C@H](O)C(C)(C)C5CC[C@]43C)C2C1 (some centres undefined) | -0.625%
